Assay [1] relates to transactivating tegument protein VP16 (Human herpesvirus 1). Nature of the assay: compounds suppressing VP16-driven luciferase signal – cell-based, luminescence, single concentration, counter-screen for SRC2 inhibitor project (AID 652007). The note with it: cell-based VP16 transactivation luciferase reporter, at 8.9 µM, hits give high values. For orientation: A counterscreen serves to expose hits that act by an unwanted route or on another target.

Assay [2] addresses Nuclear receptor coactivator 2 (Homo sapiens) (UniProt Q15596). Put plainly: inhibition of GAL4-SRC2 driven luciferase expression – cell-based, luminescence, HEK293, triplicate, confirmation (AID 652008;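 active = mean inhibition above 46.5%, the solvent-only control mean plus 3 SD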;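 also: 0% = DMSO-treated cells and 100% = Gossypol at 36 µM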). The note with it: HEK293 GAL4-SRC2 luciferase reporter, at 8.9 µM, hits give high values.

Each structure is given as a SMILES string. The source made the active and inactive calls. Rule as the data show it, unless noted: active = inhibition above about 36%; inactive = the rest.

The inhibition is the drop in the measured response relative to a control, in per cent.

Sequence of Nuclear receptor coactivator 2 (Homo sapiens) (Q15596 whole entry, looked up, the tested form may be a part): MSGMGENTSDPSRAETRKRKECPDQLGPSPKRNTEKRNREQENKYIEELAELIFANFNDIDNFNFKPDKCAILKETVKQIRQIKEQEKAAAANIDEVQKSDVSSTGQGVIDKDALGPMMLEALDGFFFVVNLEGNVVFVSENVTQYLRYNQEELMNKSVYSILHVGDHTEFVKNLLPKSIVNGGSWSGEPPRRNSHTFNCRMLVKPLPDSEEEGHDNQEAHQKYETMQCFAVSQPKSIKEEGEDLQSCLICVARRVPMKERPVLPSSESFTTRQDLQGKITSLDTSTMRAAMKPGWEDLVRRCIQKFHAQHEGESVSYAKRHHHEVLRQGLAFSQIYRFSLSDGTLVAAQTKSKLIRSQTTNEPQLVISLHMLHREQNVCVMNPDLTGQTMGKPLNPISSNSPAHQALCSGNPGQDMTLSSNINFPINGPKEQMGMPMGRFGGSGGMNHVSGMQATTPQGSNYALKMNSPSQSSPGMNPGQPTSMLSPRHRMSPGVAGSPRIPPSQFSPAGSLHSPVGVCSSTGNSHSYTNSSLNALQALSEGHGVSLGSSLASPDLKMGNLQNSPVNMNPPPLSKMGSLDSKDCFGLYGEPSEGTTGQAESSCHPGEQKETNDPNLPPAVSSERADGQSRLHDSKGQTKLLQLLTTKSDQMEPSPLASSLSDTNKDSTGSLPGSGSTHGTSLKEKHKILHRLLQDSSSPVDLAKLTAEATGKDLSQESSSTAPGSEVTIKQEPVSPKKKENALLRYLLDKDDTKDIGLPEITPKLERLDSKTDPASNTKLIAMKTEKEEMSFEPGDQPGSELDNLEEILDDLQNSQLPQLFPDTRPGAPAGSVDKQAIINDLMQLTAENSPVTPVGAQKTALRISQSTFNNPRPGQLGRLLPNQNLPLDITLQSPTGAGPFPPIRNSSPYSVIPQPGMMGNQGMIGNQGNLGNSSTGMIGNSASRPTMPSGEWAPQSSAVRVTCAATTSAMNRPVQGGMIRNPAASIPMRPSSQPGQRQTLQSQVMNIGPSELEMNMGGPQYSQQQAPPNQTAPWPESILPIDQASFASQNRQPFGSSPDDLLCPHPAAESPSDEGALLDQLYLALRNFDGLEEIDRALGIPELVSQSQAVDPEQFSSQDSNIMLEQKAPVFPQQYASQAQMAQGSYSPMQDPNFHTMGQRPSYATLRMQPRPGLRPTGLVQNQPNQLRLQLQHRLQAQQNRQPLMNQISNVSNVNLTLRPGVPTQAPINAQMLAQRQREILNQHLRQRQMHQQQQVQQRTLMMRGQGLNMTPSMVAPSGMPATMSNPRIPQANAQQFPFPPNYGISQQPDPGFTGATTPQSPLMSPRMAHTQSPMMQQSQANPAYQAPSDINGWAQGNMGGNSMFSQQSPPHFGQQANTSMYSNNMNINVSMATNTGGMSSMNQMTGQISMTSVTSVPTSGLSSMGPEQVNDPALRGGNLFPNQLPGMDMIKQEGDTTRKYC

Consider `C[N+]1(CC2COC3(CCCCC3)O2)CCCC1` (stereo unspecified), for which the results for the inhibition in assay [1] and in assay [2] were -9.45% (inactive) and -21.5% (inactive), respectively.
For `O=S(=O)(c1cc(C(F)(F)F)ccc1Cl)N1CCN(c2ncnc3ccccc23)CC1`, in that order: 17.2% (inactive) and 18.7% (inactive).
For `O=C(c1cccc2c1-c1ccccc1/C2=N/O)N1CCCCC1`, in that order: 0.22% (inactive) and 30% (inactive).
For `COc1ccc(OC)c(NC(=O)CCCc2ccccc2)c1`, in that order: -5.12% (inactive) and -20.9% (inactive).
For `COc1ccc(CN2CCC(C(=O)Nc3ccc(Oc4ccccc4)nc3)CC2)cc1F`, the inhibition in assay [1] was 16.9% (inactive); in assay [2], 28.5% (inactive).
In the case of `C[C@@H]1C[C@@H]2O[C@H]2CCCCC(=O)Cc2cc(O)cc(O)c2C(=O)O1`, the inhibition was 53.1% (active) in assay [1] and 28.7% (inactive) in assay [2].
For `CCOC(=O)c1c(NC(=O)C2=COCCO2)sc2c1CCN(C(=O)OC)C2`, in that order: 3.45% (inactive) and 8.72% (inactive).
Turning to `[2H]C(CCOS(N)(=O)=O)c1ccc(C(C)(C)C)cc1` (stereo unspecified), the inhibition is 13.7% (inactive) in assay [1] and 41.4% (inactive) in assay [2].
On the same counts, the results for `O=S(=O)(c1cccc2cnccc12)N1CCNCC1` are 5.01% (inactive) and 48.1% (active).
Take `O=C(O)c1ccccc1C=NN1CCCCCC1`: the inhibition in assay [1] is -9.35% (inactive); in assay [2] it was -24.3% (inactive).
On the same counts, the results for `Cc1cccc(C(=O)O/N=C(\N)c2ccccn2)c1` are -73.6% (inactive) and -81.6% (inactive).
For `Cc1cc(C(=O)CN2C(=O)C(=O)N(Cc3ccccc3)C2=O)c(C)n1-c1ccc2c(c1)OCCO2`, the inhibition is -14.1% (inactive) in assay [1] and -36% (inactive) in assay [2].
As to `Cc1nc([N+](=O)[O-])c(C(=O)OCc2ccccc2F)n1C`, the inhibition in assay [1] was -22.8% (inactive); in assay [2] it was 1.38% (inactive).
For `CCN(CC)S(=O)(=O)c1ccc(NC2c3ccccc3C(=O)N2Cc2ccco2)cc1` (stereo unspecified), in that order: -12.8% (inactive) and -30.1% (inactive).
For the compound `CC(=O)N1/C(=C/c2ccc(N(C)C)cc2)C(=O)c2ccccc21`, the inhibition in assay [1] is 13.3% (inactive); in assay [2] it was 72.6% (active).
On the same counts, the results for `Cc1ccc2c(c1)sc(=NC(=O)c1cccs1)n2C` are -58.3% (inactive) and -3.83% (inactive).
As to `O=C(O)c1cccc(CSc2nnc(-c3ccc(Cl)cc3)o2)c1`, the inhibition is 41.3% (active) in assay [1] and 43.1% (inactive) in assay [2].
For `CC(C)(C)c1ccccc1NC(=O)CN1C(=O)NC2(CCCC2)C1=O`, the values for the inhibition in assay [1] and in assay [2] were -13.7% (inactive) and -9.65% (inactive), respectively.
For `COc1ccc(OCC(=O)Nc2ccc3c(c2)C(=O)NC3=O)cc1`, in that order: -1.89% (inactive) and -9.88% (inactive).
On the same counts, the results for `CCc1cc2c(Sc3nc4ccccc4s3)ncnc2s1` are 36.6% (active) and 42.6% (inactive).
For the compound `Cc1ccc(Cl)cc1N1CCN(C(=O)CCS(=O)(=O)c2ccc3c(c2)NC(=O)CO3)CC1`, the inhibition in assay [1] was 13.9% (inactive); in assay [2], 30.1% (inactive).
On the same counts, the results for `CCC(=O)Nc1ccc2c(c1)C(=O)N(C)[C@@H]1CC[C@@H](CC(=O)NCc3ccc(OC)cc3)O[C@H]1CO2` are -18.1% (inactive) and -9.9% (inactive).
Regarding `CC(C)C(=O)Nc1ccc(C(=O)NCc2cccnc2)cc1`, the inhibition in assay [1] is -2.6% (inactive); in assay [2] it was 33.3% (inactive).

The values above are taken from PubChem BioAssay.
